The target in assay [1] is Bile acid receptor (Homo sapiens) (UniProt Q96RI1). In words: qHTS assay for small molecule antagonists of farnesoid X receptor signaling (AID 588526). Further: potency means the concentration at half of the fitted maximal effect. An outline of the steps:
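Beta-lactamase reporter antagonist mode: HEK293T FXR-UAS-bla cells, titrated compound, CDCA stimulation, 16 h 37 C, CCF4 dye 2 h RT. Data normalized to CDCA 50 uM and DMSO; Hill-fit IC50.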
For orientation: qHTS replaces the single test concentration by a dilution series.

The target is the same in assay [2]. In words: qHTS assay for small molecule agonists of farnesoid X receptor signaling (AID 588527).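 Further: series mostly up to about 77 µM; 0% = vehicle basal and 100% = reference agonist.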 The note with it: HEK293T FXR-UAS-bla, beta-lactamase ratio, 16 h; activation: stronger effect = higher value. An outline of the steps:
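Read-out: beta-lactamase reporter fluorescence with CCF4 substrate in GeneBLAzer FXR-UAS-bla HEK293T cells, after 16 h compound exposure at 37 C. Response scaled between DMSO basal (0%) and chenodeoxycholic acid at 100 uM (100%).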

Assay [3] addresses Peroxisome proliferator-activated receptor delta (Homo sapiens) (UniProt Q03181). In words: qHTS assay for small molecule agonists of peroxisome proliferator-activated receptor delta signaling (AID 588534).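 Further: 0% = DMSO basal wells and 100% = positive control agonist at 10 µM.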 An outline of the steps: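 Cells carrying a PPAR-delta beta-lactamase reporter were treated with compounds for 18 h at 37 °C in agonist mode. CCF4 fluorescence was read after 2 h; EC50 and efficacy from Hill fits.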

Assay [4] concerns the target Vitamin D3 receptor (Homo sapiens) (UniProt P11473). Nature of the assay: qHTS assay for small molecule antagonists of vitamin D receptor signaling (AID 588541). Further: potency means the concentration at half of the fitted maximal effect. An outline of the steps: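 Antagonist-mode beta-lactamase reporter assay: HEK293T VDR-UAS-bla cells were exposed to titrated compound alongside 1-alpha,25-dihydroxyvitamin D3 at 3 nM final for 16 h. Values were normalized to the 50 nM agonist control and DMSO basal, with IC50 and efficacy from Hill equation fits.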

The nature of assay [5]: qHTS assay for small molecule agonists of the antioxidant response element (ARE) signaling pathway measured by Nrf2-dependant transcriptional activity (AID 720636; active means well fitted curve in the direction sought with a large enough effect in the repeat runs; an effect the other way counts as inactive or inconclusive; further: % of control where 0% means no effect). The gist of the method: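 ARE-luc HepG2 cells carrying an Nrf2-responsive luciferase reporter were plated in medium with 1% dialyzed FBS, left 6 hr at 37 C to attach, then exposed to compound for 16 hr. Luciferase luminescence was read after ONE-Glo addition.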

A short description of assay [6]: qHTS assay for small molecule agonists of the antioxidant response element (ARE) signaling pathway measured by Nrf2-dependant transcriptional activity - cell viability counter screen (AID 720653; active means well fitted curve in the direction sought with a large enough effect in the repeat runs; an effect the other way counts as inactive or inconclusive; further: potency means the concentration at half of the fitted maximal effect; on max response: on the % scale 0 is the no-effect control and ±100 the full control effect). The note with it: ARE-bla HepG2 viability, CellTiter-Glo ATP luminescence, 16 h; max response: stronger effect = lower value. An outline of the steps:
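Cytotoxicity counter screen: intracellular ATP quantified by CellTiter-Glo luminescence in the same ARE-bla HepG2 plates, after 16 h compound exposure and a 2 h beta-lactamase substrate step.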

A short description of assay [7]: qHTS assay for cell viability of HEK293 cells (AID 743288; active means well fitted curve in the direction sought with a large enough effect; an effect the other way counts as inactive or inconclusive; further: nearly all actives have a fitted effect of over 50% in size; further: potency means the concentration at half of the fitted maximal effect; on max response: on the % scale 0 is the no-effect control and ±100 the full control effect). The note with it: ATP luminescence (CellTiter-Glo), 18 h; max response: stronger effect = lower value. An outline of the steps:
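Environmental chemicals tested in qHTS format against parental HEK293 cells; 18 h treatment, 37 C; read-out ATP luminescence (CellTiter-Glo), 30 min RT development.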

Assay [8] concerns the target Glucocorticoid receptor (Homo sapiens) (UniProt P04150). In words: qHTS assay for small molecule agonists of glucocorticoid receptor signaling (AID 588532; active means well fitted curve in the direction sought with a large enough effect in the signal ratio, with a control signal flat; the % refers to the signal ratio;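 further: 100% = dexamethasone at 0.1 µM and 0% = DMSO only wells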). The note with it: HeLa MMTV-bla, beta-lactamase ratio, agonist, 18 h; activation: stronger effect = higher value, percent of dexamethasone control, DMSO zero. The gist of the method: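 Quantitative HTS using CellSensor MMTV-bla HeLa cells in charcoal/dextran-treated serum; compounds tested up to 92 uM. After 18 h at 37 C, CCF4 dye reported reporter induction.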

Assay [9] is described as follows: qHTS assay for small molecule antagonists of peroxisome proliferator-activated receptor delta signaling (AID 588535).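 Further: cells co-treated with a PPAR-delta agonist as stimulator during compound exposure.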 Conditions: HEK293T PPARd-UAS-bla, beta-lactamase FRET ratio, 18 h; 460 nm channel. The gist of the method: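 HEK293T PPAR-delta-UAS-bla cells, 4000/well, 2% charcoal/dextran FBS; 5 h 37 C; cpd titration; 18 h 37 C; CCF4 2 h RT; FI 460/530 nm; Hill fit → IC50, efficacy.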

A short description of assay [10]: qHTS assay for small molecule antagonists of retinoid X receptor alpha signaling (AID 588546; active means well fitted inhibition curve with a large enough effect in the signal ratio, with a control signal flat, not every such curve was filed as active; the % refers to the signal ratio;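 further: cells stimulated with 9-cis-retinoic acid as agonist; on the % scale 0 is the no-effect control and ±100 the full control effect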). The note with it: HEK293T RXRa-UAS-bla, beta-lactamase ratio, antagonist mode; measured here: W530 green channel, cytotoxicity proxy. The gist of the method: (§1)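 Beta-lactamase reporter inhibition, read as CCF4 fluorescence ratio (ex 405, em 460/530 nm) after 2 h at RT. HEK293T UAS-bla cells, 2500/well, were stimulated with 9-cis-RA at 500 or 100 nM final alongside test compound for 18 h at 37 C.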

For assay [11], the target named is Retinoic acid receptor RXR-alpha (Homo sapiens) (UniProt P19793). The assay is described as above. The note with it: HEK293T RXRa-UAS-bla, beta-lactamase ratio, antagonist mode. An outline of the steps: as §1
Sequence of Retinoic acid receptor RXR-alpha (Homo sapiens) (P19793 whole entry, looked up): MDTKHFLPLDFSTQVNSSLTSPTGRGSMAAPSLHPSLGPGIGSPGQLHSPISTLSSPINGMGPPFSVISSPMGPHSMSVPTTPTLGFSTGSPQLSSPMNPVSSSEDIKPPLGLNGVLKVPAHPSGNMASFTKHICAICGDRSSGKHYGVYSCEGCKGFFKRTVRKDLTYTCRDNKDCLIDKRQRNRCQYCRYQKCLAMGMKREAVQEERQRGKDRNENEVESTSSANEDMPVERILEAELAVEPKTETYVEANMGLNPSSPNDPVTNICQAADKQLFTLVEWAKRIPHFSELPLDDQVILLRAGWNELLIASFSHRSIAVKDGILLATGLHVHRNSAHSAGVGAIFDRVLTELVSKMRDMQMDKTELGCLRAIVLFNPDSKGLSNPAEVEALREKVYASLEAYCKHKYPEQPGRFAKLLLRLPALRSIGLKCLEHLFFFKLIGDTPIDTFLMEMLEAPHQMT
Assay [12] is described as follows: qHTS assay for small molecule activators of the p53 signaling pathway (AID 651743; active means well fitted activation curve with a large enough effect in the signal ratio, not every such curve was filed as active; the % refers to the signal ratio; further: series mostly up to about 92 µM; % of control where 0% means no effect). Conditions: HCT-116 p53RE-bla, beta-lactamase FRET ratio, 16 h; activation: stronger effect = higher value. An outline of the steps: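 Read-out is fluorescence intensity from the LiveBLAzer B/G FRET substrate, added for 2 hours at room temperature after HCT-116 p53RE-bla cells had been incubated with compounds for 16 hours at 37 C.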

Assay [13] can be described thus: qHTS assay for environmental chemicals that activate the Aryl hydrocarbon Receptor (AhR) signaling pathway (AID 651777; active means well fitted curve in the direction sought with a large enough effect; an effect the other way counts as inactive or inconclusive; further: % of control where 0% means no effect; nearly all actives have a fitted effect of over 15% in size). The note with it: 1A2-DRE human hepatoma cells, luciferase, 24 h; activation: stronger effect = higher value. The gist of the method: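 Human hepatoma 1A2-DRE cells, stably carrying a dioxin response element and CYP1A2 promoter driving luciferase, were exposed to compounds for 24 hr at 37 C and 5% CO2. Luciferase signal was then read after 30 min One-Glo at room temperature.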

Assay [14] addresses Peroxisome proliferator-activated receptor alpha (Homo sapiens) (UniProt Q07869). Nature of the assay: qHTS assay for small molecule agonists of the peroxisome proliferator-activated receptor alpha (PPARalpha) signaling pathway (AID 651778; active means well fitted curve in the direction sought with a large enough effect; an effect the other way counts as inactive or inconclusive; further: % of control where 0% means no effect). Conditions: PathHunter PPARalpha complementation, chemiluminescence, 6 h; max response: stronger effect = higher value. The gist of the method: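 Chemiluminescence from complemented enzyme reported PPARalpha activation in cells after 6 hr of compound treatment at 37 C. The detection reagent was incubated for 60 min at room temperature, and compounds were scored as agonists.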

Assay [15] deals with Vitamin D3 receptor (Homo sapiens) (UniProt P11473). In words: qHTS assay for small molecule agonists of vitamin D receptor signaling (AID 588543).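 Further: 0% = DMSO basal and 100% = reference agonist control.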 An outline of the steps:
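β-lactamase reporter, VDR-UAS-bla HEK293T, agonist mode. Cells plated 5 h at 37 °C, compound titration 16 h at 37 °C, CCF4 dye 2 h RT, ratio 460/530 nm. Hill fit → EC50, efficacy vs 50 nM 1α,25-(OH)2D3.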

For assay [16], the target named is Thyroid hormone receptor beta (Homo sapiens) (UniProt P10828). In words: qHTS assay for small molecule agonists of thyroid hormone receptor beta signaling (AID 588545).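 Further: 0% = DMSO only and 100% = 10 nM T3.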 An outline of the steps:
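Beta-lactamase reporter activity under TR response element control is measured in HEK 293 cells after 18 hrs compound exposure. Signal is ratiometric CCF4 fluorescence, 460/530 nm.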

The target in assay [17] is Retinoic acid receptor RXR-alpha (Homo sapiens) (UniProt P19793). In words: qHTS assay for small molecule agonists of retinoid X receptor alpha signaling (AID 588544).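 Further: 0% = DMSO basal wells and 100% = reference agonist.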
Assay [18] in a line: qHTS assay for cell viability of the p53RE-bla HCT-116 cell line (AID 743292; active means well fitted curve in the direction sought with a large enough effect; an effect the other way counts as inactive or inconclusive; further: on the % scale 0 is the no-effect control and ±100 the full control effect; nearly all actives have a fitted effect of over 55% in size). An outline of the steps:
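CellSensor p53RE-bla HCT-116 cells, 4,000/well, preincubated 5 h at 37 C, then exposed to compounds in DMSO for 16 h at 37 C. Viability read as CellTiter-Glo luminescence (intracellular ATP) after 30 min at room temperature.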

Assay [19] in a line: qHTS assay for small molecule activators of the nuclear factor-kappa B (NF-kB) signaling pathway (AID 651749; active means well fitted activation curve with a large enough effect in the signal ratio; the % refers to the signal ratio; further: series mostly up to about 77 µM; % of control where 0% means no effect). The note with it: NF-kB-bla ME-180 cells, beta-lactamase FRET ratio, 16 h; activation: stronger effect = higher value. The gist of the method: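 Readout: beta-lactamase reporter driven by an NF-kB response element, detected fluorescently as loss of FRET. Cells were the ME-180 line, treated 16 hr at 37C with pin-transferred compound.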

The target of assay [20] is Thyroid hormone receptor beta (Homo sapiens) (UniProt P10828). Nature of the assay: qHTS assay for small molecule antagonists of thyroid hormone receptor beta signaling (AID 588547; active means well fitted inhibition curve with a large enough effect in the signal ratio, with a control signal flat, not every such curve was filed as active; the % refers to the signal ratio;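 further: cells stimulated with 0.4 nM T3 agonist during compound exposure; series mostly up to about 77 µM; on the % scale 0 is the no-effect control and ±100 the full control effect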). The note with it: TR-UAS-bla HEK293, beta-lactamase ratio, antagonist mode, 18 h. The gist of the method:
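Inhibition of T3-driven (0.4nM final) beta-lactamase reporter activity was measured over 0.59 nM to 92 uM compound after 18 h at 37 C. The cells were GripTite HEK293 TR-UAS-bla in charcoal/dextran-stripped serum, with CCF4 ratio read-out and IC50 from Hill fits.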

Each structure is given as a SMILES string. Inconclusive results are not listed. Calls of active or inactive are those of the source. Unless noted, the call rests on the fitted dose curve.

Here are results for 6 molecules from PubChem BioAssay (NCATS).

Sequence of Peroxisome proliferator-activated receptor alpha (Homo sapiens) (Q07869 whole entry, looked up): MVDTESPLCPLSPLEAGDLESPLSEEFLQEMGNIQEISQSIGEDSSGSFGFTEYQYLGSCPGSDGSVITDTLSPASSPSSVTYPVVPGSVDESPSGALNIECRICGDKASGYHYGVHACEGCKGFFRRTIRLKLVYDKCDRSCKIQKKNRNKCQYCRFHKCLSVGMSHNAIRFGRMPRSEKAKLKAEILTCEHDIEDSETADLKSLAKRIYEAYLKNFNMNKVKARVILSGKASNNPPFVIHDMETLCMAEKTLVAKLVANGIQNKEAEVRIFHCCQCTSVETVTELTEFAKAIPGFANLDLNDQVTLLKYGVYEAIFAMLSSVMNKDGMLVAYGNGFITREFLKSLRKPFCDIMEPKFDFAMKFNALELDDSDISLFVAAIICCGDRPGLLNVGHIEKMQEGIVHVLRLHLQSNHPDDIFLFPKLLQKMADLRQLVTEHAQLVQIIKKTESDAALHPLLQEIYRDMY
Sequence of Glucocorticoid receptor (Homo sapiens) (P04150 whole entry, looked up): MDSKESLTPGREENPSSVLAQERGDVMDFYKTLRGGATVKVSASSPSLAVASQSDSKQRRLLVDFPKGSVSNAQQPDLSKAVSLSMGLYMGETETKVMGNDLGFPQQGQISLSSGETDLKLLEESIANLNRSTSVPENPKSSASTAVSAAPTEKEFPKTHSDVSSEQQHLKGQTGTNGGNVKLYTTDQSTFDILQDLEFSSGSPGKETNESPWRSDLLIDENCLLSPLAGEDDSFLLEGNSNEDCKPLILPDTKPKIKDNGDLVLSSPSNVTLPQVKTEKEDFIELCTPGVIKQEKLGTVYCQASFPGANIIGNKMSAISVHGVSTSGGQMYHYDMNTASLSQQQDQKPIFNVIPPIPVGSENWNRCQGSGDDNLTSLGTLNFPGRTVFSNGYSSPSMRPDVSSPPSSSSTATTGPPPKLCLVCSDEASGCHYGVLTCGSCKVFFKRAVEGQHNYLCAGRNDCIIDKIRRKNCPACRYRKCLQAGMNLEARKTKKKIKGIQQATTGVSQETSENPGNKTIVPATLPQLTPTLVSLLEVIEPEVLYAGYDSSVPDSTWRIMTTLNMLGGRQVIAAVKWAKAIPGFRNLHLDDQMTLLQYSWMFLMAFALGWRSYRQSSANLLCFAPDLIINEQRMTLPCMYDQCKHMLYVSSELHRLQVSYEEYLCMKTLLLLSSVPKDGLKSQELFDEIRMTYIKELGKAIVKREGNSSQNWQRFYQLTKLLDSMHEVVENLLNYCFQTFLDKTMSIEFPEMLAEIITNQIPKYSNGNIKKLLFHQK
Sequence of Bile acid receptor (Homo sapiens) (Q96RI1 whole entry, looked up): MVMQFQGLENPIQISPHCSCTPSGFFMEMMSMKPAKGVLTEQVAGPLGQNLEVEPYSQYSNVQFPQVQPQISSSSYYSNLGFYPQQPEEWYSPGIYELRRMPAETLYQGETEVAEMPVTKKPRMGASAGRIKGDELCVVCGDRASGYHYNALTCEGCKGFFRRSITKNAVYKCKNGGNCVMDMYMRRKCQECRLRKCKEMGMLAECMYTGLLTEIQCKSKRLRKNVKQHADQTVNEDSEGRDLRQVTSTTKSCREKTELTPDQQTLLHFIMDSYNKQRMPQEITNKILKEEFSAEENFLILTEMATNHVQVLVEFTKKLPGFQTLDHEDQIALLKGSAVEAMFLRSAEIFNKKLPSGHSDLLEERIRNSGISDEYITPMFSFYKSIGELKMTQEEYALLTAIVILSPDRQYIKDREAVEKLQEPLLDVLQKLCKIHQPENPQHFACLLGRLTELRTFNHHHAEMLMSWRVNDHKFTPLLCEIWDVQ
Sequence of Vitamin D3 receptor (Homo sapiens) (P11473 whole entry, looked up): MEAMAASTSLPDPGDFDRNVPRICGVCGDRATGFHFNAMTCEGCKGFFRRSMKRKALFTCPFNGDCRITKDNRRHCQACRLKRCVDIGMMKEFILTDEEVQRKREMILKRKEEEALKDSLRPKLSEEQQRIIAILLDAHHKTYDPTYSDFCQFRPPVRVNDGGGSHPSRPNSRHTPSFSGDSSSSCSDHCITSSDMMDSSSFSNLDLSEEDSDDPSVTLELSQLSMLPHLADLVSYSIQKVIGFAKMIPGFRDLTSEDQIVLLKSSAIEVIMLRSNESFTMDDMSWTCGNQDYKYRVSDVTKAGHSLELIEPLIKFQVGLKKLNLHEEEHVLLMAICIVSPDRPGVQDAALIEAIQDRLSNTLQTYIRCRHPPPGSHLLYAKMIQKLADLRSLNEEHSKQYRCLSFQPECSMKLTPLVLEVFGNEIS
Sequence of Thyroid hormone receptor beta (Homo sapiens) (P10828 whole entry, looked up): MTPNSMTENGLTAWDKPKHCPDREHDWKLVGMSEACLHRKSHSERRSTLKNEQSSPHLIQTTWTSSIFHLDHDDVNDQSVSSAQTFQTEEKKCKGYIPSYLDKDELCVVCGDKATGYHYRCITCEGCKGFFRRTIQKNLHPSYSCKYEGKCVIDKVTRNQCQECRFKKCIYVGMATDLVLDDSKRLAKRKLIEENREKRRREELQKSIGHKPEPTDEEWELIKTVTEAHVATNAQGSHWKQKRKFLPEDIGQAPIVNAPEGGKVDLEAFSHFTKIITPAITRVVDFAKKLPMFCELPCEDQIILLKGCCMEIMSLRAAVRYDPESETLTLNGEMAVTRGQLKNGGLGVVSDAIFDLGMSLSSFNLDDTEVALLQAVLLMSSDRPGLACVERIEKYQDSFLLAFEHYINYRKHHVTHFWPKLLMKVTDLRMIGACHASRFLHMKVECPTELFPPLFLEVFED
Sequence of Peroxisome proliferator-activated receptor delta (Homo sapiens) (Q03181 whole entry, looked up): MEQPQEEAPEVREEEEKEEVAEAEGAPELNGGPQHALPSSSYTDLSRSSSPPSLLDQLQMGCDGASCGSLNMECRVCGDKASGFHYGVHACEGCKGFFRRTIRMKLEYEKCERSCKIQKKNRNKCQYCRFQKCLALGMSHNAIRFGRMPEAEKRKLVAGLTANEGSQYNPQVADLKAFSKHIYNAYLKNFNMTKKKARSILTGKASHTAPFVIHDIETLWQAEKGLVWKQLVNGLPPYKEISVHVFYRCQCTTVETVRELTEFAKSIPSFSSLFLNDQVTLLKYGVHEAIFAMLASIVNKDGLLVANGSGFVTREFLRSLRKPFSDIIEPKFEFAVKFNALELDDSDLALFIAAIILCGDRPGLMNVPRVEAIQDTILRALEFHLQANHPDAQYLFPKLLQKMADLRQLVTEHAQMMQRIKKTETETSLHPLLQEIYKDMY

With `O=[N+]([O-])c1cc(C(F)(F)F)c(Cl)c([N+](=O)[O-])c1Nc1ncc(C(F)(F)F)cc1Cl`, the Potency in assay [1] is 25.1 µM (active); in [4], 22.4 µM (active); in [6], 35.5 µM (active); in [7] it was 35.5 µM (active). The activation in [2] is 2.48% (inactive). Further, the outcome in assay [3] was inactive. Also, the Potency entry in assay [5] is “inactive”.
As to `CCOP(=O)(OCC)Oc1cc(C)nc(C(C)C)n1`, the Potency entry in assay [1] and in assay [5] was “inactive” throughout. Further, the activation is -3.07% (inactive) in assay [2], 20.3% (inactive) in assay [8], -7.84% (inactive) in [12] and -0.423% (inactive) in assay [13]. Further, in assay [3], the result was inactive. Moreover, the max response is 22.9% in assay [9]; 13.6% in assay [10]; 18.7% (inactive) in assay [11]; -1.71% (inactive) in [14]; 16.1% (inactive) in assay [6]; 7.77% (inactive) in assay [7].
For the molecule `C[Si](Cn1cncn1)(c1ccc(F)cc1)c1ccc(F)cc1`, the Potency in [1] is 22.4 µM (active). The figures for the activation in assay [2], in assay [12] and in assay [13] were 2.34% (inactive), -4.21% (inactive) and 6.54% (inactive), respectively. In addition, the Potency result in assay [4], in assay [16] and in assay [5] was “inactive” in each case. In assay [15], the molecule was called inactive. The figures for the max response in assay [14] and in [6] were -0.864% (inactive) and -21.1% (inactive), respectively.
`Cc1ccn2nc(S(=O)(=O)Nc3c(F)cccc3F)nc2n1`: the Potency result in assay [1], in assay [4], in [17], in assay [5] and in [18] was “inactive” each time. Further, the activation in assay [2] is -2.19% (inactive); in assay [13] it was -0.461% (inactive). The max response in assay [9] is 35.3%; in assay [10], 2.3%; in [11], -2.18% (inactive); in [14] it was 0.276% (inactive); in assay [6] it was 14.2% (inactive); in assay [7], -3.63% (inactive). The call in [15] was inactive.
In the case of `CO/N=C(/C1=NOCCO1)c1ccccc1Oc1ncnc(Oc2ccccc2Cl)c1F`, the Potency in assay [1] was 35.5 µM (active). Moreover, the activation in assay [2] is 7.75% (inactive); in [8], -11.9% (inactive); in assay [19], 4.67% (inactive). Moreover, the max response in assay [14] was 18.3% (inactive); in [6], 16.2% (inactive); in assay [7] it was 6.13% (inactive). Moreover, the Potency result in assay [5] is “inactive”.
Regarding `O=[N+]([O-])c1ccc(Nc2ccccc2)cc1`, the Potency result in [1], in assay [16] and in assay [18] was “inactive” throughout. The activation in [2] was 0.7% (inactive); in assay [8], -0.43% (inactive); in [12] it was -0.549% (inactive); in assay [19], 0.166% (inactive); in assay [13], 5.27% (inactive). Moreover, the call in assay [15] was inactive. Also, the max response is -4.45% in assay [10]; -16.2% (inactive) in assay [11]; -1.55% (inactive) in assay [14]; -13.2% (inactive) in assay [6]; 1.82% (inactive) in [7]. In addition, in [20], the activity change % (negative = inhibition) is -15.7% (inactive).
